Compound activity deposited in PubChem BioAssay by National Center for Advancing Translational Sciences (NCATS).
Compounds with a hit are over-represented: about 8% of the library has one in this group of screens.
SW480 rereplic: DNA re-replication induction in SW480 cells | SW480 DNA re-replication, Hoechst DNA content imaging, 48 h | Potency, µM (top dose mostly 46.1 µM), usual class: activators | 340,000 compounds, 1.8% hits | AID 624297; note: nearly all actives have a fitted effect of over 55% in size
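Hoechst fluorescence of nuclei (405 nm excitation, 500-530 nm emission) measured by plate-scanning imager after 48 hr compound exposure at 37 C; re-replication scored as increased number of nuclei with elevated intensity.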
MCF10A rerep: DNA re-replication induction in MCF 10a cells; MCF 10A DNA re-replication, Hoechst nuclear intensity, 48 h; Potency, µM (titrated, usually from 46.1 µM), most hits filed as activators; 350,000 compounds, 2.9% hits; AID 624296; note: nearly all actives have a fitted effect of over 50% in size
KB-3-1 tox: KB-3-1 parental cell cytotoxicity; KB-3-1 viability, CellTiter-Glo ATP luminescence, 72 h; Potency, µM (highest dose often 46.1 µM), hits mostly cytotoxic; 400,000 compounds, 1.4% hits; note: nearly all actives have a fitted effect of over 60% in size
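Viability of parental KB-3-1 cells, measured by CellTiter-Glo luminescence, followed a 72 h incubation at 37 °C with pinned compounds in phenol-red-free DMEM containing 10% FBS.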
HT1080-NT tox: kills 2HG-producing HT-1080-NT fibrosarcoma cells. HT-1080-NT fibrosarcoma viability, CellTiter-Glo ATP luminescence, 48 h. Potency, µM (series often up to 46.1 µM), most hits filed as cytotoxic. 360,000 compounds, 1.6% hits. AID 686970;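 note: NT is the 2HG producing partner of a matched IDH1 knockdown line; nearly all actives have a fitted effect of over 55% in size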
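A 48-hour cytotoxicity screen used HT-1080-NT cells plated 2 hours before compound delivery. ATP-based CellTiter-Glo luminescence measured viability, normalized to DMSO and no-cell controls.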
HT1080 IDH1KD tx: toxicity to HT-1080 IDH1 knockdown cells (counter line) | HT-1080 IDH1 knockdown viability, ATP luminescence, 48 h | Potency, µM (doses to about 46.1 µM), usual class: cytotoxic | 360,000 compounds, 2% hits
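% activity derives from luminescence (CellTiter-Glo), normalised to DMSO and no-cell wells. HT-1080-IDH1KD cells, 750/well, had 48 h compound exposure at 37 °C.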
KB-V1 MDR tox: KB-V1 MDR subline cytotoxicity; Potency, µM (highest dose often 46.1 µM), most hits filed as cytotoxic; 400,000 compounds, 3.4% hits; KB-V1 MDR cells viability, CellTiter-Glo, 72 h; note: nearly all actives have a fitted effect of over 60% in size
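qHTS viability screen in drug-selected KB-V1 MDR cells: 72 h compound treatment at 37 degrees C, ATP luminescence end point.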
Numbers stand for hits; - = inactive; ? = inconclusive; . = no result given; ! = not confirmed by another sample; [ ] = dose if it differs, or a comment. Calls come from the whole dose curve; as a rule, active = well fitted curve in the direction sought with a large enough effect; inconclusive = small, poorly fitted or top-dose-only effect, or another doubt; inactive = no such curve, though single readings can be large; an effect the other way counts as inactive or inconclusive.

SMILES	SW480 rereplic	MCF10A rerep	KB-3-1 tox	HT1080-NT tox	HT1080 IDH1KD tx	KB-V1 MDR tox
CSc1ccc(CN(C)C(=O)CNC(=O)c2ccc3c(c2)OCO3)cc1	-	-	-	-	-	21µM
O=S(=O)(c1ccccc1)c1cnc(-c2cccnc2)nc1-c1ccc(Cl)c(Cl)c1	-	-	-	-	-	6.5µM
COc1ccc2nc(NC(=O)C3CCN(S(=O)(=O)c4cccc5nsnc45)CC3)sc2c1	-	?	?	-	?	1.6µM
O=C1C2=C(NC(=S)NC2c2ccc(Cl)cc2)NC(c2ccc(Cl)cc2)N1c1ccc(Cl)cc1 (stereo not given)	?	?	16.4µM	?	?	?
N#Cc1cc2c(=O)n3ccccc3nc2n(CCCn2ccnc2)c1=N	15µM	9.2µM	-	-	-	-
CNC(=S)N(Cc1ccc(OC)cc1)C1CC(=O)N(c2ccc(Cl)cc2)C1=O (stereo not given)	-	-	?	-	-	-
Cc1ccc(-c2nn3c(C)nnc3c3ccccc23)cc1S(=O)(=O)N1CCN(CCO)CC1	-	-	-	-	-	-
CCOc1cc(/C=N/Nc2nc(-c3cccc(S(=O)(=O)N4CCCC4)c3)cs2)ccc1O	-	?	-	-	-	13µM
COc1ccc(CCn2c(N)c(C(=O)NCc3ccco3)c3nc4ccccc4nc32)cc1OC	-	-	-	?	18µM	-
O=C(NC(=S)N1CCN(c2ccc([N+](=O)[O-])cc2)CC1)c1ccccc1	-	-	-	-	-	-
Cn1c(N)c(S(=O)(=O)N2CCN(c3ccccc3Cl)CC2)c(=O)n(C)c1=O	-	-	.	-	-	.
CC(C)CN1C(=O)c2ccc(C(=O)Nc3ccccc3C(=O)O)cc2C1=O	-	-	-	-	-	?
OC[C@H]1O[C@@](CO)(O[C@H]2O[C@H](CO)[C@@H](O)[C@H](O)[C@H]2O)[C@@H](O)[C@@H]1O	-	-	.	.	.	.
CCc1ccc(NC(=O)c2ccccc2NC(=O)C2CCCO2)cc1 (stereo not given)	-	-	-	-	-	6.5µM
COc1cc2nc(C3CCC3)n(NC(=O)C3CCC3)c(=O)c2cc1OC	-	-	-	-	-	-
CN(C)CCCn1c(=S)[nH]c2ccccc2c1=O	-	-	-	-	-	-
Cc1ccc(-c2csc(NC(=O)c3ccc4c(=O)n5c(nc4c3)CCCCC5)n2)cc1	.	?	-	-	-	10µM
CCS(=O)(=O)N1CCCC(C(=O)NC2CCCCC2)C1 (stereo not given)	-	-	-	-	-	-
COc1ccc(Cl)cc1S(=O)(=O)NCc1nc2nc(C)cc(C)n2n1	-	-	-	-	-	-
CCCCn1c(N)c(N(CC(C)C)C(=O)C2CCN(S(=O)(=O)c3ccc(Cl)cc3)CC2)c(=O)[nH]c1=O	-	-	-	-	-	-
CCCCNCc1cc(Br)c(OCc2cccs2)c(OC)c1	-	-	?	?	21µM	?
Cn1c(=O)c2c(SCC(=O)NCc3ccco3)nc(-c3ccccc3F)nc2n(C)c1=O	.	.	-	.	.	-
OCCNCc1cc(Br)ccc1OCc1ccccc1	-	-	-	-	-	15µM
COc1cc(NC(=O)c2nc3cc(C)c(C)cc3n(C)c2=O)cc(OC)c1OC	.	.	-	.	.	-
O=[N+]([O-])c1ccc(OCC2CC(c3ccccc3)=NO2)cc1 (stereo not given)	16µM	?	-	-	-	-
SMILES	SW480 rereplic	MCF10A rerep	KB-3-1 tox	HT1080-NT tox	HT1080 IDH1KD tx	KB-V1 MDR tox
COc1ccccc1-c1nnc(SCC(=O)c2ccc(Cl)cc2)n1-c1ccccc1	.	.	-	.	.	?
COC(=O)c1cc2sc(Cl)cc2n1Cc1nc(-c2ccccc2F)oc1C	.	.	-	.	.	-
O=S(=O)(c1ccc(C2CCCCC2)cc1)N1CCN(c2cc(Cl)ccc2Cl)CC1	.	.	-	.	.	-
COc1ccc(NS(=O)(=O)c2cc(NC(=O)c3ccc(=O)[nH]n3)ccc2C)cc1	18µM	?	?	26µM	?	?
COc1ccccc1NC(=O)C(=O)NCCC1CCCCN1S(=O)(=O)c1ccc(F)cc1 (stereo not given)	-	-	-	-	-	-
Cc1ccc(-n2[nH]c(C)c(/C=N/Nc3ccc([N+](=O)[O-])cc3[N+](=O)[O-])c2=O)cc1	?	-	?	?	23.1µM	16.4µM
O=C(CN(Cc1cccs1)C(=O)CSc1nnc(COc2ccccc2)o1)NC1CCCC1	?	10.3µM	-	-	-	-
Cc1cc(C)nc(Nc2nc3ccccc3o2)n1	-	-	-	-	-	?
Cc1ccn2c(Nc3ccccc3C)c(-c3cccnc3)nc2c1	-	-	-	-	-	-
CCOc1ccc(N2C(=O)S/C(=C\c3ccc(O)c(OCC)c3)C2=O)cc1	?	16.4µM	-	-	-	-
COc1ccc(NC(=O)c2cc(-c3ccccc3F)no2)cc1	.	.	-	.	.	-
Cc1ccc2nc(-c3cccc(NC(=O)c4ccc5c(c4)OCCO5)c3)oc2c1	-	18µM	?	-	-	-
Cc1ccc(C)c(NC(=O)c2cnc(N3CCCC3)nc2C)c1	.	.	-	.	.	-
O=C(Nc1ccc2oc(=O)ccc2c1)c1ccc(-c2cccc([N+](=O)[O-])c2)o1	21µM	?	26µM	10µM	8.2µM	-
O=C1NC(=Nc2ccc(O)cc2)S/C1=C/c1ccco1	2.91µM	4.61µM	?	?	?	8.2µM
CCOc1ccc(Br)cc1S(=O)(=O)Nc1cccc(S(=O)(=O)N(C)c2ccccc2)c1	-	?	?	-	-	4.1µM
O=C(O)CCC(=O)N1CCN(c2nc(-c3ccccc3)c3cc(Br)ccc3n2)CC1	?	23µM	-	-	-	-
Cc1cc(=O)oc2cc(OC(C)C(=O)Nc3ccc(C(N)=O)cc3)ccc12 (stereo not given)	-	-	-	-	-	-
CO[C@@H]1CN(C)C(=O)c2ccc(NC(=O)C3CCCC3)cc2OC[C@@H](C)N(Cc2ccc(F)cc2)C[C@H]1C	.	.	?	-	-	23µM
CCN(CC)C(=O)c1sc2c(c1C)c(=O)n(-c1ccc(Cl)c(Cl)c1)c(=O)n2CC(=O)Nc1cccc(OC)c1	.	.	-	.	.	-
C/C(=C(/CCOC(=O)C(C)C)SS/C(CCOC(=O)C(C)C)=C(\C)N(C=O)Cc1cnc(C)nc1N)N(C=O)Cc1cnc(C)nc1N	-	-	.	.	.	.
CCOC(=O)c1c(-c2ccc(OC)cc2)oc2ccc(OCc3ccccc3C)cc12	.	.	-	.	.	?
C=C1C(=O)C23C(O)C1CCC2C12CCCC(C)(COC(C)=O)C1C(O)C3(O)OC2 (stereo not given)	?	0.73µM	13µM	8.2µM	1.8µM	?
COc1ccc(-c2nnc3sc(-c4ccco4)nn23)cc1OC	-	-	?	-	-	2.1µM
